Results taken from PubChem BioAssay.
The source made the active and inactive calls. Unless noted, the rule behind the calls is not given here.

Key:
[1] = tested on: Wnt5a (protein binding on small-molecule microarray); assay: small molecules binding Wnt5a protein – biophysical, small-molecule microarray, 635/667 nm fluorescence, primary screen (AID 1142); conditions: 635 nm fluorescence, higher = more signal;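 note: fluorescence read at 667 nm with signal to noise per printed feature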
[2] = ATP-based viability of Huh7 replicon cells – cell-based, CellTiter-Glo luminescence, basal, 48 h, cytotoxicity control for HCV replication inhibitor project, primary screen (AID 1143); conditions: higher = more signal, called active from +8 up or from −8 down;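 note: Huh7 hepatoma cells carrying a hepatitis C replication reporter with no stimulus; test concentration not given here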
[3] = Pseudomonas biofilm growth suppression – PAO1 strain, BacTiter-Glo luminescence, LB-PBS, primary screen (AID 1144); conditions: P. aeruginosa PAO1 biofilm, 12 h, higher = more signal
[4] = basal CRE-LacZ reporter activity in PC12 – cell-based, unstimulated, primary screen (AID 1145); conditions: no forskolin, luminescence, 4.5 h, higher = more signal, called active from +8 up or from −8 down
[5] = forskolin-driven CRE-LacZ activity in PC12 – cell-based, CRE-LacZ reporter, forskolin-stimulated, primary screen (AID 1146); conditions: luminescence, 4.5 h, higher = more signal, called active from +8 up or from −8 down;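 note: PC12 cells with 6xCRE LacZ reporter stimulated by forskolin 10 µM; beta-galactosidase reporter signal reflecting CREB driven transcription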
[6] = target: Streptavidin (Streptomyces avidinii) (UniProt P22629); assay: compounds binding control protein streptavidin – biophysical, small-molecule microarray, 635/667 nm fluorescence, artefact control for SMM compound annotation, primary screen (AID 1147); conditions: higher = more signal;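 note: signal reflects streptavidin binding to arrayed compounds as a control protein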
[7] = probe aInhba binding on compound microarray – biochemical, small-molecule microarray, 635/667 nm fluorescence, primary screen (AID 1148); conditions: higher = more signal;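 note: score merges 667nm spot fluorescence with signal-to-noise for antibody binding to printed compounds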
Torsin-1A (Homo sapiens) [8] = target: Torsin-1A (Homo sapiens) (UniProt O14656); assay: TOR1A wild-type binding on microarray – cell lysate, small-molecule microarray, lysate, 635/667 nm, primary screen (AID 1149); conditions: COS7 hTOR1A-WT lysate, 635 nm fluorescence, higher = more signal
Torsin-1A (Homo sapiens) [9] = target: Torsin-1A (Homo sapiens) (UniProt O14656); assay: torsin A mutant lysate binding on microarrays – cell lysate, small-molecule microarray, COS7 lysate, 635/667 nm fluorescence, primary screen (AID 1150); conditions: COS7 hTOR1A mutant lysate, 635 nm fluorescence, higher = more signal;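 note: score pools 667 nm emission and signal to noise measuring lysate protein binding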
[10] = tested on: Sonic hedgehog protein (Shh); assay: Sonic hedgehog microarray binding compounds – biochemical, small-molecule microarray, 635/667 nm fluorescence, primary screen (AID 1151); conditions: 635 nm fluorescence, higher = more signal;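 note: Shh protein binding to compounds spotted on small-molecule microarray slides; score combines spot fluorescence intensity with signal-to-noise across triplicate slides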
[11] = optical density shifts of acrAB sulA E. coli – strain DRC41, OD650, 48 h, E. coli filamentation inducer project, primary screen (AID 1152); conditions: higher = more signal, called active from +8 up or from −8 down;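 note: E. coli MC1000 strain DRC41 lacking acrAB efflux pump and sulA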
[12] = probe aLefty1 binding on compound microarray – biochemical, small-molecule microarray, 635/667 nm fluorescence, primary screen (AID 1153); conditions: higher = more signal;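 note: score merges spot fluorescence with signal-to-noise ratio from the scanned slide images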
[13] = plasmodial surface anion channel blockers, osmotic lysis – cell-based, P. falciparum Indochina, OD700, 1 h, primary screen (AID 1154); conditions: P. falciparum Indochina infected RBC osmotic lysis, higher = more signal, called active from +8 up or from −8 down
[14] = plasmodial surface anion channel blockers, osmotic lysis – cell-based, P. falciparum Indochina, OD700, 2 h, primary screen (AID 1155);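 note: lysis reports solute entry through the parasite surface anion channel PSAC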; conditions: P. falciparum Indochina infected erythrocytes, higher = more signal, called active from +8 up or from −8 down
[15] = changes in parasitized red cell lysis, either direction – P. falciparum Indochina, OD700, 3 h, PSAC antagonist project, primary screen (AID 1156); conditions: P. falciparum-infected erythrocytes, osmotic lysis, higher = more signal, called active from +8 up or from −8 down
[16] = plasmodial surface anion channel blockers, osmotic lysis – cell-based, P. falciparum Indochina, OD700, 18 h, primary screen (AID 1157); conditions: P. falciparum Indochina infected erythrocytes, osmotic lysis OD700, 18 h; higher = more signal, called active from +8 up or from −8 down
[17] = S6 kinase pathway phospho-S6 level changes – cell-based, A549, cytoblot, luminescence, serum-stimulated, primary screen (AID 1158); conditions: 5 h, higher = more signal;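 note: serum-stimulated A549 lung adenocarcinoma cells; signal is phosphorylated S6 detected by cytoblot immunostaining with HRP secondary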
[18] = target: NADPH oxidase 2 (Homo sapiens) (UniProt P04839); assay: compounds shifting NOX2 Amplex Red fluorescence – cell-based, HEK293-NOX2, PMA-stimulated, NOX inhibitor project, primary screen (AID 1159); conditions: 45 min, higher = more signal, called active from +8 up or from −8 down; note: test concentration not given here
[19] = target: NADPH oxidase 4 (Homo sapiens) (UniProt Q9NPH5); assay: compounds shifting NOX4 Amplex Red fluorescence – cell-based, HEK293-NOX4, tetracycline-induced, NOX inhibitor project, primary screen (AID 1160); conditions: HEK293-NOX4, Amplex Red H2O2 fluorescence, 45 min; higher = more signal, called active from +8 up or from −8 down
[20] = target: NADPH oxidase 5 (Homo sapiens) (UniProt Q96PH1); assay: compounds shifting NOX5 Amplex Red fluorescence – cell-based, HEK293-NOX5, NOX inhibitor project, primary screen (AID 1161); conditions: HEK293-NOX5, ionomycin, 45 min, higher = more signal
Chain of NADPH oxidase 5 (Homo sapiens) (Q96PH1 whole entry, looked up): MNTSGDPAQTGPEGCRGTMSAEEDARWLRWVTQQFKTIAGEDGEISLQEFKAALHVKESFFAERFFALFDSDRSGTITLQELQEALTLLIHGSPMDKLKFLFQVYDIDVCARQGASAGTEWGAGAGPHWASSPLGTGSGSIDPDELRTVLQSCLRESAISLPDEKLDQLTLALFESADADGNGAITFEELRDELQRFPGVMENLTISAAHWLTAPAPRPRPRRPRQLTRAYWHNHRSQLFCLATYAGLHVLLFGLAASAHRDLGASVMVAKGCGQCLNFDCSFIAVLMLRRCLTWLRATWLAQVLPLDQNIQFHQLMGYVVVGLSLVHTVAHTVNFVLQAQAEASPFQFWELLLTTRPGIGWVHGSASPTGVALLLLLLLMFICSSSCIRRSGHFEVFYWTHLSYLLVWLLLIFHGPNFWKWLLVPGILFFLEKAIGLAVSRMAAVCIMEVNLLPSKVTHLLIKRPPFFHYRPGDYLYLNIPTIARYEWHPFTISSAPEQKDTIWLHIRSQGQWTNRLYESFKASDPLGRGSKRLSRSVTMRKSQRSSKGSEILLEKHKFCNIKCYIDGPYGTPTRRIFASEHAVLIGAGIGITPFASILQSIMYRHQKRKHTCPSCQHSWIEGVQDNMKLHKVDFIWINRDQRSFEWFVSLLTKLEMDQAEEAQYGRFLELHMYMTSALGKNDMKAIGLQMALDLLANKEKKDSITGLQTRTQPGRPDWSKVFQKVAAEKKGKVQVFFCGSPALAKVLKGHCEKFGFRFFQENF

Chain of Torsin-1A (Homo sapiens) (O14656 whole entry, looked up): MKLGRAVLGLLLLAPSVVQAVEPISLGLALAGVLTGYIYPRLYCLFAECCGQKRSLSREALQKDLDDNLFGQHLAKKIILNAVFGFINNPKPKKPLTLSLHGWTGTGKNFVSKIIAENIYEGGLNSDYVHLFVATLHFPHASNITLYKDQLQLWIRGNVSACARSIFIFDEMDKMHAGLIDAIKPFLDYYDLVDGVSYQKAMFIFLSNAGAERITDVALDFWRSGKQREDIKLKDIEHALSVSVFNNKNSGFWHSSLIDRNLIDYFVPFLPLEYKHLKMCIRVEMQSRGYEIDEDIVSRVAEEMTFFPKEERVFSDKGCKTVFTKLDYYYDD
Chain of Streptavidin (Streptomyces avidinii) (P22629 whole entry, looked up): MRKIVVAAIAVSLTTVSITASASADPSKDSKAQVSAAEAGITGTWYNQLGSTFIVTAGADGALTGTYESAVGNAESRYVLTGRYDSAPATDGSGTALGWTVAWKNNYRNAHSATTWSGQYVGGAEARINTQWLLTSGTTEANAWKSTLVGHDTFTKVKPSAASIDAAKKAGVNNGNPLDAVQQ
Chain of NADPH oxidase 2 (Homo sapiens) (P04839 whole entry, looked up): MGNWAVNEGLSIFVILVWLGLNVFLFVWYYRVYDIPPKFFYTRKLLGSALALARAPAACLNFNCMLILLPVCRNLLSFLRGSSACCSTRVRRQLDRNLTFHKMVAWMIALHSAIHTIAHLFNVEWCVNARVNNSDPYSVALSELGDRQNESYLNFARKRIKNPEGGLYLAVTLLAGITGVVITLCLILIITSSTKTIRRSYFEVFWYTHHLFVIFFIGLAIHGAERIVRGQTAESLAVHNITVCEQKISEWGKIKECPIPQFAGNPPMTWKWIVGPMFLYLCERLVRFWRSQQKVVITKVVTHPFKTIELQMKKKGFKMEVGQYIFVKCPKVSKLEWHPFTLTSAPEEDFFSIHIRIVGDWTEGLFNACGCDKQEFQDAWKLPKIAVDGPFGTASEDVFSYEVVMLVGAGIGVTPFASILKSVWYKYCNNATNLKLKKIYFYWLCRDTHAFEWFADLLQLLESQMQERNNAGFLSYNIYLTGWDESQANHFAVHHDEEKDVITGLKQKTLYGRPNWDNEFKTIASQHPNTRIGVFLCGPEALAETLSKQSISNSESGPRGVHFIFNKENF
Chain of NADPH oxidase 4 (Homo sapiens) (Q9NPH5 whole entry, looked up): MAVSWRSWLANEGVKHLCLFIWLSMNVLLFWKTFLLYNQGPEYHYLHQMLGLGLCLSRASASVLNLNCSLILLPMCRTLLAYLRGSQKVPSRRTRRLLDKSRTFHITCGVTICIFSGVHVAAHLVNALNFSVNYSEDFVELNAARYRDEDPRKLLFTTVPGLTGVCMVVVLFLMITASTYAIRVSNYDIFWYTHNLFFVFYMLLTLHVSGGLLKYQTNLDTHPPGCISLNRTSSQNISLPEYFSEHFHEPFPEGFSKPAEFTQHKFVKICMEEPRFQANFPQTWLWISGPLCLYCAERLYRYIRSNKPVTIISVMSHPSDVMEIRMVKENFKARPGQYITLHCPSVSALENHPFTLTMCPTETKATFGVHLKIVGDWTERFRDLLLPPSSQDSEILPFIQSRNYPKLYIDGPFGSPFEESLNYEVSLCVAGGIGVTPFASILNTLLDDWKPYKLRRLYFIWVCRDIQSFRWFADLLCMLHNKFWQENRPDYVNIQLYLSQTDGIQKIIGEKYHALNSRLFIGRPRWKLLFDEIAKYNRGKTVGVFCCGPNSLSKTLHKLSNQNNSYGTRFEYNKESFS

## CCOC(=O)[C@H](CC(C)C)NC(=O)CCC1CC(OC(=O)NCc2cccc3ccccc23)CC2(CCCC(COC(=O)NCCC(C)C)O2)O1 (stereo not given in full)
[1]
  composite z-score: 0.0463
[2]
  z-score: -2.6 (inactive)
[3]
  z-score: -1.52 (inactive)
[4]
  z-score: 0.563 (inactive)
[5]
  z-score: -0.535 (inactive)
[6]
  composite z-score: -0.589
[7]
  composite z-score: -0.0736
Torsin-1A (Homo sapiens) [8]
  composite z-score: -0.0418
Torsin-1A (Homo sapiens) [9]
  composite z-score: 0.185
[10]
  composite z-score: 0.784
[11]
  z-score: -0.64 (inactive)
[12]
  composite z-score: 0.185
[13]
  z-score: 22.7 (active)
[14]
  z-score: 6.81 (inactive)
[15]
  z-score: -0.861 (inactive)
[16]
  z-score: 0.78 (inactive)
[17]
  z-score: 2.49
[18]
  z-score: 0.902 (inactive)
[19]
  z-score: 0.777 (inactive)
[20]
  z-score: 0.389

## CO[C@@H]1COC(=O)CC=C[C@@H](C)[C@@H]2C=C[C@H](O)[C@@H](COC(=O)CC=C[C@H]1C)O2
[1]
  composite z-score: -0.186
[2]
  z-score: -0.256 (inactive)
[3]
  z-score: 0.177 (inactive)
[4]
  z-score: 0.877 (inactive)
[5]
  z-score: -0.0355 (inactive)
[6]
  composite z-score: -0.0274
[7]
  composite z-score: -0.255
Torsin-1A (Homo sapiens) [8]
  composite z-score: 2.58
Torsin-1A (Homo sapiens) [9]
  composite z-score: 1.72
[10]
  composite z-score: 2.13
[11]
  z-score: 0.988 (inactive)
[12]
  composite z-score: -0.0984
[13]
  z-score: 0.872 (inactive)
[14]
  z-score: -0.28 (inactive)
[15]
  z-score: 0.178 (inactive)
[16]
  z-score: -0.213 (inactive)
[17]
  z-score: 1.2
[18]
  z-score: 0.262 (inactive)
[19]
  z-score: 1.18 (inactive)
[20]
  z-score: 0.589

## CO[C@H]1COC(=O)CC=C[C@@H](C)[C@H](OC)COC(=O)CCC[C@@H]1C
[1]
  composite z-score: -0.0494
[2]
  z-score: -0.127 (inactive)
[3]
  z-score: -0.913 (inactive)
[4]
  z-score: -0.482 (inactive)
[5]
  z-score: 0.0877 (inactive)
[6]
  composite z-score: 0.0616
[7]
  composite z-score: -0.153
Torsin-1A (Homo sapiens) [8]
  composite z-score: 1.89
Torsin-1A (Homo sapiens) [9]
  composite z-score: 0.33
[10]
  composite z-score: 1.18
[11]
  z-score: 0.398 (inactive)
[12]
  composite z-score: -0.216
[13]
  z-score: -0.674 (inactive)
[14]
  z-score: -1.22 (inactive)
[15]
  z-score: -0.518 (inactive)
[16]
  z-score: -2.08 (inactive)
[17]
  z-score: -0.0645
[18]
  z-score: 0.00516 (inactive)
[19]
  z-score: 0.612 (inactive)
[20]
  z-score: 0.863

## O=C1CCCC(C2=CCCCC2=O)C1 (stereo not given)
[1]
  composite z-score: 0.18
[2]
  z-score: 0.211 (inactive)
[3]
  z-score: 0.0656 (inactive)
[4]
  z-score: 0.019 (inactive)
[5]
  z-score: -0.222 (inactive)
[6]
  composite z-score: -0.15
[7]
  composite z-score: -0.0288
Torsin-1A (Homo sapiens) [8]
  composite z-score: 0.217
Torsin-1A (Homo sapiens) [9]
  composite z-score: 0.37
[10]
  composite z-score: 0.626
[11]
  z-score: -0.316 (inactive)
[12]
  composite z-score: -0.0224
[13]
  z-score: 0.599 (inactive)
[14]
  z-score: -0.349 (inactive)
[15]
  z-score: 0.231 (inactive)
[16]
  z-score: -0.168 (inactive)
[17]
  z-score: 0.142
[18]
  z-score: -0.7 (inactive)
[19]
  z-score: -0.427 (inactive)
[20]
  z-score: -0.253

## Cc1cc2c(nc1C)CCCCN2CC(C)ON=C[C@@H](C)[C@H](OCc1ccccc1)C(C)C (stereo not given in full)
[1]
  composite z-score: -0.918
[2]
  z-score: -4.86 (inactive)
[3]
  z-score: 0.207 (inactive)
[4]
  z-score: 2.44 (inactive)
[5]
  z-score: 0.676 (inactive)
[6]
  composite z-score: -1.88
[7]
  composite z-score: -0.26
Torsin-1A (Homo sapiens) [8]
  composite z-score: -3.92
Torsin-1A (Homo sapiens) [9]
  composite z-score: -1.34
[10]
  composite z-score: -0.436
[11]
  z-score: -0.0958 (inactive)
[12]
  composite z-score: -0.8
[13]
  z-score: 1.34 (inactive)
[14]
  z-score: 0.147 (inactive)
[15]
  z-score: 0.472 (inactive)
[16]
  z-score: 0.171 (inactive)
[17]
  z-score: -0.732
[18]
  z-score: -0.892 (inactive)
[19]
  z-score: -0.45 (inactive)
[20]
  z-score: -3.3

## COc1ccc(COC(=O)NN=C2C[C@@H](O)[C@@H](O)[C@@H]3[C@@H]4C(=O)N(Cc5ccccc5)C(=O)[C@@H]4CC[C@H]23)cc1
[1]
  composite z-score: -0.419
[2]
  z-score: -0.541 (inactive)
[3]
  z-score: 0.43 (inactive)
[4]
  z-score: 0.702 (inactive)
[5]
  z-score: -0.0005 (inactive)
[6]
  composite z-score: 0.273
[7]
  composite z-score: -0.753
Torsin-1A (Homo sapiens) [8]
  composite z-score: -0.429
Torsin-1A (Homo sapiens) [9]
  composite z-score: -0.186
[10]
  composite z-score: -1.44
[11]
  z-score: -0.0671 (inactive)
[12]
  composite z-score: 0.641
[13]
  z-score: 8.9 (active)
[14]
  z-score: 0.507 (inactive)
[15]
  z-score: -1.3 (inactive)
[16]
  z-score: -1.17 (inactive)
[17]
  z-score: -0.411
[18]
  z-score: 1.43 (inactive)
[19]
  z-score: 0.954 (inactive)
[20]
  z-score: 0.729

## CCOC(=O)[C@H](CC(C)C)NC(=O)CCC1CC(OC(=O)NCc2ccc3c(c2)OCO3)CC2(CCCC(COC(=O)NCc3cccc(C(F)(F)F)c3)O2)O1 (stereo not given in full)
[1]
  composite z-score: -0.194
[2]
  z-score: -0.183 (inactive)
[3]
  z-score: -0.67 (inactive)
[4]
  z-score: 0.11 (inactive)
[5]
  z-score: 0.814 (inactive)
[6]
  composite z-score: -0.113
[7]
  composite z-score: 0.0184
Torsin-1A (Homo sapiens) [8]
  composite z-score: 0.175
Torsin-1A (Homo sapiens) [9]
  composite z-score: -0.272
[10]
  composite z-score: 0.387
[11]
  z-score: -0.457 (inactive)
[12]
  composite z-score: 0.125
[13]
  z-score: 1.73 (inactive)
[14]
  z-score: 0.182 (inactive)
[15]
  z-score: 0.286 (inactive)
[16]
  z-score: 0.297 (inactive)
[17]
  z-score: 0.427
[18]
  z-score: 1.46 (inactive)
[19]
  z-score: 0.179 (inactive)
[20]
  z-score: 1.2

## CC(C)=NOC[C@@H](C)[C@H](OCc1ccccc1)C(C)C
[1]
  composite z-score: -0.437
[2]
  z-score: 0.563 (inactive)
[3]
  z-score: -0.181 (inactive)
[4]
  z-score: 1.17 (inactive)
[5]
  z-score: 0.112 (inactive)
[6]
  composite z-score: 0.0253
[7]
  composite z-score: -0.128
Torsin-1A (Homo sapiens) [8]
  composite z-score: -0.522
Torsin-1A (Homo sapiens) [9]
  composite z-score: -0.31
[10]
  composite z-score: -0.448
[11]
  z-score: 0.287 (inactive)
[12]
  composite z-score: 0.103
[13]
  z-score: 0.641 (inactive)
[14]
  z-score: 0.503 (inactive)
[15]
  z-score: 0.795 (inactive)
[16]
  z-score: 0.39 (inactive)
[17]
  z-score: 0.453
[18]
  z-score: 0.409 (inactive)
[19]
  z-score: -1.72 (inactive)
[20]
  z-score: -1
